Laboratory results reported in PubChem BioAssay (NCATS).
Results filed as inconclusive are left out. Unmarked numbers belong to inactive results. The source made the active and inactive calls. Calls come from the whole dose curve; as a rule, active = well fitted cell-killing curve with a large enough effect; inconclusive = small, poorly fitted or top-dose-only effect; inactive = no such curve, though single readings can be large or run the other way.

Test: qHTS of pediatric cancer cell lines to identify multiple opportunities for drug repurposing: Confirmatory screen for Rh41 cells (AID 1347123);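 note: 48 h compound exposure; nearly all actives have a fitted effect of over 60% in size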
Conditions: Rh41 rhabdomyosarcoma cells, viability/cytotoxicity qHTS; series mostly up to 45.9 µM
Source text: Drug repurposing or repositioning has been offered as a strategy for drug development in oncology programs. This approach has special potential for childhood cancers and other rare or orphan diseases, where the expected return on new drug development has been a disincentive to pharmaceuticals.
In this project we exploit the poly-pharmacology of drugs to discover new indications via phenotypic screening of a panel of 19 well-characterized cell lines derived from solid tumors seen in children and adolescents. The goal is to identify approved drugs with previously unrecognized anticancer properties that has the potential to reveal new mechanisms and biological processes involved in carcinogenesis or drug resistance. We employed a titration-based paradigm (quantitative high-throughput screening or qHTS), where all compounds were tested at multiple concentrations for their effect on cell viability. Concentration-response curves (CRCs) were derived directly from the primary screen, and both potency and efficacy values were used to identify compounds with robust bioactivity profiles. We screened the NIH Chemical Genomics Center (NCGC) Pharmaceutical Collection (NPC) and Mechanism Interrogation Plate (MIPE) small molecule collections of approved and investigational compounds against these cell lines; and measured metabolically active cells after 48 hours of compound treatment as a proxy for cell viability.
Assay Submitter: Nathalia J. Martinez, National Center for Advancing Translational Sciences, National Institutes of Health, Rockville, MD, USA; email: natalia.martinez@nih.gov
[1] Shen, M et al. Quantitative high-throughput phenotypic screening of pediatric cancer cell lines identifies multiple opportunities for drug repurposing. Oncotarget 2017 Dec 19;9(4):4758-4772. PMID 29435139.
The cells were obtained from University of North Carolina (UNC), Pediatric Preclinical Testing Program (PPT), and Coriell Institute (CI).
qHTS cell viability assay:
Cells were assayed in growth media at a density of 500-1,000 cells/well. Five microliters of cells were dispensed into 1,536-well, white, solid-bottom, TC-treated plates (Greiner Bio One) using a multidrop dispenser and incubated at 37 degrees C, 5% CO2, under a humidified atmosphere for 5 hours. Twenty-three nanoliters of compounds and controls (neutral control DMSO or positive control bortezomib at final concentration of 2.3 µM) were subsequently transferred by Kalypsys pintool. For primary screens, the MIPE collection was tested at 11-point dilutions (final concentrations range from 0.78 nM to 46 µM) and the NPC collection at 8-point dilutions (final concentrations range from 0.59 nM to 46 µM). Compounds tested in follow-up screens were assayed at 11-point dilutions. Cells were incubated for 48 hours, followed by addition of 3 µL of CellTiter-Glo (Promega). After a 15 min incubation at room temperature, samples were analyzed for luminescence intensity using a ViewLux High-throughput CCD imager equipped with clear filters.
Potency is the fitted concentration of half-maximal effect.

SMILES | Potency | activity change, negative = cytotoxic
O=C(CCCN1CC=C(n2c(=O)[nH]c3ccccc32)CC1)c1ccc(F)cc1 | 18.5 µM (active) | –
CCN(CC)CCOc1ccc2c(c1)C(=O)c1cc(OCCN(CC)CC)ccc1-2 | 23.3 µM (active) | –
O=[N+]([O-])c1ccc(/C=N\O)o1 | 5.85 µM (active) | –
COc1ccc(C(=O)c2ccccc2)c(O)c1 | inactive | –
CCN[C@@H]1C[C@H](N)[C@@H](OC2OC(CN)=CCC2N)[C@H](O)[C@H]1O[C@H]1OC[C@](C)(O)[C@H](NC)[C@H]1O (stereo partly drawn) | – | 13.6% [at 0.556 µM]
CCN1/C(=C/C=C/c2sc3ccccc3[n+]2CC)Sc2ccccc21 | 0.512 µM (active) | –
C[C@H]1O[C@@H](O[C@H]2CC[C@@]3(C)[C@H](CC[C@@H]4[C@@H]3C[C@@H](O)[C@]3(C)[C@@H](C5=CC(=O)OC5)CC[C@]43O)C2)C[C@H](O)[C@@H]1O[C@H]1C[C@H](O)[C@H](O[C@H]2C[C@H](O)[C@H](O[C@@H]3O[C@H](CO)[C@@H](O)[C@H](O)[C@H]3O)[C@@H](C)O2)[C@@H](C)O1 | 0.147 µM (active) | –
O=C(Oc1cccc2cccnc12)c1ccccc1 | 8.27 µM (active) | –
NC(N)=NN=C(/C=C/c1ccc([N+](=O)[O-])o1)/C=C/c1ccc([N+](=O)[O-])o1 | 1.65 µM (active) | –
CCCCCCCCCCC[C@@H](C[C@@H]1OC(=O)[C@H]1CCCCCC)OC(=O)[C@H](CC(C)C)NC=O | 4.65 µM (active) | –
C[C@@]12C(=O)OC(=O)[C@]1(C)C1CCC2O1 | 2.08 µM (active) | –
CC1CCc2c(N3CCC(O)CC3)c(F)cc3c(=O)c(C(=O)O)cn1c23 (stereo not drawn) | 18.5 µM (active) | –
C=C[C@@]1(C)CC(=O)[C@]2(O)[C@@]3(C)[C@@H](O)CCC(C)(C)[C@@H]3[C@H](O)[C@H](OC(C)=O)[C@@]2(C)O1 | inactive | –
